# Gal4-VP16 FLuc: VP16 counterscreen qHTS for inhibitors of ROR gamma transcriptional activity; Drosophila S2 Gal4-VP16 UAS-luciferase, luminescence, 20 h; Potency, µM (titrated, usually from 53.6 µM), without a hit: top-dose activity, negative = inhibition, actives largely listed as inhibitors; 3.5% of 310,000 active; AID 2546, 2010;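 also: Gal4-VP16 expression switched on by copper sulfate through the metallothionein promoter; potency is read from the fitted curve at half-maximal effect; % is scaled to controls: 0 for no effect and ±100 for the full control effect; nearly all actives have a fitted effect of over 50% in size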
# Giardia kill: Small Molecules that selectively kill Giardia lamblia: qHTS. Giardia lamblia trophozoite viability. activity change, % at 7.66 µM, hits read low. 0.15% of 340,000 active. AID 540267, 2011; in the data active = activity change below about -80%; inconclusive = between about -30% and that limit;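 also: parasites exposed to compound for two days anaerobically before the ATP read; % is scaled to controls: 0 for no effect and ±100 for the full control effect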
#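 Luminescent ATP signal served as the viability read-out, measured 15-30 min after adding ATP detection reagent to trophozoites that had been incubated with compounds for 48 hrs at 37 deg C anaerobically at 100 cells/well.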
# ERG Ets-DNA blk: qHTS for Small Molecule Inhibitors of the ERG Ets/DNA interaction. Transcriptional regulator ERG (Homo sapiens), P11308. fluorescence polarization, His-ERG Ets domain / labelled DNA. Potency, µM (top dose mostly 76.9 µM), inactives show top-dose FP activity, negative = inhibition, most hits filed as inhibitors. 0.028% of 370,000 active. AID 624246, 2012; active = well fitted inhibition curve with a large enough effect in the polarisation, with a control signal flat; inconclusive = small, poorly fitted or top-dose-only effect, or effect the other way, or a change in a side signal; inactive = no such curve, though single readings can be large or run the other way; the % refers to the polarisation;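 also: polarization taken with two DNA probes labelled with fluorescein and Texas red; potency is read from the fitted curve at half-maximal effect; % of control where 0% means no effect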
# Target sequence (P11308 whole entry, looked up, the tested form may be a part): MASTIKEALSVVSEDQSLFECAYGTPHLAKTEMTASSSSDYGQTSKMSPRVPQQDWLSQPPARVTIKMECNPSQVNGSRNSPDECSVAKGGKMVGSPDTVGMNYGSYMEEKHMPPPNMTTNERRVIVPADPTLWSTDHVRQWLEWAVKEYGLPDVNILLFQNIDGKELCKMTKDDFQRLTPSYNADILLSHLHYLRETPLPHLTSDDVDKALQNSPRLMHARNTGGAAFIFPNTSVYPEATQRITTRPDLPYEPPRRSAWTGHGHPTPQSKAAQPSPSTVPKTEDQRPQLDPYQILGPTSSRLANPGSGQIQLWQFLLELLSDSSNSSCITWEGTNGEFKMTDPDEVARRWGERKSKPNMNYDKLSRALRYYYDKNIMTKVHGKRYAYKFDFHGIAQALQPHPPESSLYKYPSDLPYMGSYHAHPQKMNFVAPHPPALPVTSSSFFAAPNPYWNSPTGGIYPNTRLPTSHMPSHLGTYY
#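 His-tagged ERG Ets domain (1 uM in the protein solution; 300mM KCl, 50mM Tris-HCl, 1mM EDTA, 1mM DTT, pH 7.5) received compound, then a probe mix of 5 nM fluorescein-DNA and 100nM Texas-615-DNA. Fluorescence polarization was read for both dyes.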
# a7 integrin act: qHTS for Activators of Integrin-Mediated Alleviation for Muscular Dystrophy | 0.064% of 350,000 active | Potency, µM (series often up to 38.3 µM), for inactives: at the highest dose activation, most hits filed as activators | alpha7betagal myoblasts, beta-gal FDG fluorescence, 48 h;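 also: potency is read from the fitted curve at half-maximal effect; 100% = response of the positive control SU9516; nearly all actives have a fitted effect of over 60% in size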
#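 Alpha7betagal+/- myoblasts (passage 13) were plated 16-24 hr, then exposed to compounds (1:260 dilution of DMSO stock) for 48 hours at 37C. After MPER lysis, β-galactosidase reporter activity was read as FDG fluorescence (ex 480/em 540) after 30 minutes.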
# RORg inh: qHTS for inhibitors of ROR gamma transcriptional activity. Potency, µM (titrated, usually from 53.6 µM), for the others: top-dose activity change, negative = inhibition, usual class: inhibitors. Drosophila S2 Gal4-RORgamma UAS-luciferase reporter, 20 h. Nuclear receptor ROR-gamma (Mus musculus), P51450. AID 2551, 2010. 5.4% of 310,000 active; also: potency is read from the fitted curve at half-maximal effect; % is scaled to controls: 0 for no effect and ±100 for the full control effect; nearly all actives have a fitted effect of over 60% in size
#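 ROR gamma transcriptional activity was tracked as Gal4-UAS luciferase output in stably transfected Drosophila Schneider cells, with compound added 1 hr before 700 uM copper sulfate induction and a 20 hr ambient-temperature incubation.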
# * hit, by the source's call; ? = inconclusive; . = not tested or not shown; [ ] = another dose, or the depositor's remark. The full list was thinned out, with hits kept by preference. Unless noted, calls follow the shape of the dose curve; as a rule, active = well fitted curve in the direction sought with a large enough effect; inconclusive = small, poorly fitted or top-dose-only effect, or another doubt; inactive = no such curve, though single readings can be large; an effect the other way counts as inactive or inconclusive.
SMILES,Gal4-VP16 FLuc,Giardia kill,ERG Ets-DNA blk,a7 integrin act,RORg inh
O=C(NNC1=NS(=O)(=O)c2ccccc21)c1ccccc1,?,?,-2.8%,0.0%,12.6µM*
S=C(Nc1ccc(Cl)cc1)NC1CCCCC1,15.8µM*,10.9,-20.4%,-28.6%,3.55µM*
O=C(c1ccc(-c2ccccc2)cc1)N1CCN(c2ccccc2F)CC1,-1.3%,-11.1,-3.6%,17.0%,-1.8%
Oc1ccc(Cl)cc1-c1cc(-c2ccccc2)n[nH]1,4.47µM*,-0.7,10.0%,-8.3%,1.41µM*
COC(=O)c1ccc(NC(=S)N2CCN(Cc3ccccc3)CC2)cc1,?,-5.1,-5.3%,-8.6%,3.3%
COC(=O)NC(/C=C/c1ccco1)[C@@]1(C(=O)OC)CCCC1=O (some centres undefined),5.3%[10 µM],.,.,.,1.2%[10 µM]
Clc1c(CSc2nc3ccccc3o2)nc2ccccn12,7.08µM*,11.6,-1.0%,4.8%,?
Cc1ccc(S(=O)(=O)c2cnc(SCC(=O)Nc3ccccc3C(F)(F)F)[nH]c2=O)cc1C,.,.,3.8%,.,.
COc1ccc(OCC(=O)Nc2nccs2)cc1,7.94µM*,-22.2,6.3%,12.7%,3.55µM*
CCc1cccc2c(C(=S)N3CCCC3)c[nH]c12,-10.2%,4.9,4.8%,24.4%,22.9%
CCCCCCCCCCOC(=O)Cn1c(COc2ccccc2)[n+](C)c2ccccc21,?,5.8,-4.6%,-41.7%,?
Fc1ccccc1NC(=S)NNc1ncc(C(F)(F)F)cc1Cl,15.8µM*,-6.2,-0.5%,-5.7%,?
Cc1ccc(C(=O)NNC(=O)c2ccc3ccccc3c2O)cc1,10µM*,-23.2,-6.8%,6.1%,14.1µM*
Cc1ccc(C(=O)Nc2cc(C)c(OCC(=O)N3CCOCC3)c(C)c2)cc1,10µM*,?,-6.3%,11.7%,14.1µM*

# Compound activity (PubChem)
